# Assay outcomes: PubChem, National Center for Advancing Translational Sciences (NCATS)
# This is a sample that favours compounds with a hit; in the whole collection about 18% have one here.
# GCN5L2 inh – qHTS Assay for Inhibitors of GCN5L2; Histone acetyltransferase KAT2A (Homo sapiens), Q92830; GCN5L2 HAT assay, ThioGlo1 CoA-SH fluorescence; Potency, µM (doses to about 58.9 µM), without a hit: at the highest dose activity change, negative = inhibition, hits mostly inhibitors; actives 0.21% (n = 390,000)
#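 Enzyme at 20nM final was mixed with library compounds for 15 min at room temperature. Peptide H3(1-25) at 75uM, acetyl-CoA at 70uM and ThioGlo1 at 50uM were then added. Plates were read immediately and after 20 min (Ex340nm/Em540nm).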
# PLK1 PBD block – qHTS for Inhibitors of PLK1-PDB (polo-like kinase 1 - polo-box domain): Primary Screen | actives 2.8% (n = 360,000) | Serine/threonine-protein kinase PLK1 (Homo sapiens), P53350 | Potency, µM, for the others: max response, negative = inhibition, usual class: inhibitors | Plk1 PBD binding of FITC phosphopeptide, fluorescence polarization; note: series mostly up to about 57 µM; nearly all actives have a fitted effect of over 65% in size
# TDP1 inh – qHTS Assay for Inhibitors of Tyrosyl-DNA Phosphodiesterase (TDP1) | Tyrosyl-DNA phosphodiesterase 1 (Homo sapiens), Q9NUW8 | recombinant TDP1, AlphaScreen DNA substrate cleavage | Potency, µM (top dose mostly 130 µM), for the others: at the top dose activity change, negative = inhibition, usual class: inhibitors | actives 0.28% (n = 350,000) | AID 485290, 2010; note: nearly all actives have a fitted effect of over 40% in size
#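 Enzyme-compound mixtures sat 15 min at room temperature, followed by a 5 min reaction with 15 nM final substrate and 10 min with AlphaScreen beads. Recombinant human Tdp1 was used at 1 nM final.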
# TDP1 cell CPT – qHTS for Inhibitors of human tyrosyl-DNA phosphodiesterase 1 (TDP1): qHTS in cells in presence of CPT; chicken DT40 Tdp1-/-;hTDP1 cells + 20 nM CPT, ATP luminescence, 48 h; Potency, µM (series often up to 46.2 µM), inactives show top-dose activity change, negative = growth inhibition, most hits filed as inhibitors; actives 12% (n = 420,000); note: nearly all actives have a fitted effect of over 55% in size
#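 Cell growth measured by CellTiter-Glo luminescence after a minimum 48 h, 37 C compound exposure with 20 nM CPT in Tdp1-knockout DT40 cells stably expressing hTDP1, seeded 400/well; qHTS titration format.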
# VDR inh – Inhibitors of the vitamin D receptor (VDR): qHTS; Potency, µM, for the others: max response, negative = inhibition, actives largely listed as inhibitors; VDR-SRC2-3 peptide fluorescence polarization, 2 h; Vitamin D3 receptor (Homo sapiens), P11473; actives 0.93% (n = 400,000)
# Target sequence (P11473 whole entry, looked up): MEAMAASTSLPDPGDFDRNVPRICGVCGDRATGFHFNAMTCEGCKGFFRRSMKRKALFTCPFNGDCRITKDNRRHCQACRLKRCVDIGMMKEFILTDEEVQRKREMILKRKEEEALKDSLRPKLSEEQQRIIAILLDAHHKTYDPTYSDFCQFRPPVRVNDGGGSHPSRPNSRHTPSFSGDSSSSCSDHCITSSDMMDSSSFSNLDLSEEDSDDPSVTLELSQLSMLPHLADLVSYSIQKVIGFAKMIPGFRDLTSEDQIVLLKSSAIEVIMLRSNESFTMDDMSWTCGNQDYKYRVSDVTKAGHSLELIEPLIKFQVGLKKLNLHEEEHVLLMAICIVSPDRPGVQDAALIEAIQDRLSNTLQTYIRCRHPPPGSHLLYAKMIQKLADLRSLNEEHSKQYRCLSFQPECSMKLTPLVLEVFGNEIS
#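 Fluorescence polarization assay measuring small-molecule disruption of VDR binding to the coregulator peptide SRC2-3. Compounds were pin-transferred (23 nl) into the reagent mix and incubated 2 h at room temperature before reading.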
# DT40 TDP1 no CPT – qHTS for Inhibitors of human tyrosyl-DNA phosphodiesterase 1 (TDP1): qHTS in cells in absence of CPT; actives 15% (n = 420,000); Potency, µM (doses to about 46.2 µM), without a hit: at the highest dose activity change, negative = growth inhibition, usual class: inhibitors; DT40 Tdp1-/- hTDP1 cells, no CPT, ATP luminescence, 48 h; note: nearly all actives have a fitted effect of over 55% in size
#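 Chicken DT40 Tdp1-/- cells stably complemented with human TDP1 were seeded at 400 cells/well with DMSO in place of 20 nM camptothecin. After compound pinning, cells grew at least 48 hr at 37 °C; viability read by CellTiter-Glo luminescence.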
# * hit, by the source's call; ? = inconclusive; . = no result shown; [ ] = dose if it differs, or a comment. Calls come from the whole dose curve; as a rule, active = well fitted curve in the direction sought with a large enough effect; inconclusive = small, poorly fitted or top-dose-only effect, or another doubt; inactive = no such curve, though single readings can be large; an effect the other way counts as inactive or inconclusive. % is set by controls: 0 for no effect and ±100 for the full control effect; potency is the fitted concentration of half-maximal effect.
SMILES,GCN5L2 inh,PLK1 PBD block,TDP1 inh,TDP1 cell CPT,VDR inh,DT40 TDP1 no CPT
COc1ccc(Cn2c(SCC(=O)N(C)Cc3ccccc3)nc3ccccc32)cc1,-2%,.,6%,?,19%,?
CC(C)CN(C(=O)COC(=O)CSc1ccccc1)c1c(N)n(Cc2ccccc2)c(=O)[nH]c1=O,1%,-5%,4%,-29%,-26%,-22%
Cn1c(=O)c(Oc2ccc(Cl)cc2)c(O)c2ccccc21,-14%,-9%,0%,-29%,2%,?
Nc1ncc(Br)cc1S(=O)(=O)Nc1cc(C(F)(F)F)cc(C(F)(F)F)c1,-39%,30µM*,2%,?,?,18µM*
Cc1cc(CN(C)C(=O)c2ccc(OC3CCN(CCc4ccccc4)CC3)cc2)on1,2%,-4%,3%,?,8%,-9%
CCOC(=O)c1c(NC(=O)/C=C/c2ccccc2)sc2c1CCCC2,-17%,.,-3%[12.3 µM],-1%,-7%,-19%
COc1ccc2cc3c(N)nn(C(=O)Cc4c[nH]c5ccccc45)c3nc2c1,?,-12%,.,10µM*,-29%,4.1µM*
CO/N=C(\C(=O)NC1C(=O)N2C(C(=O)OCOC(=O)C(C)(C)C)=C(/C=C\c3scnc3C)CSC12)c1csc(N)n1 (stereo not drawn),-15%,.,7%,.,35µM*,.
O=C(Nc1ccc2c(c1)CCCN2C(=O)c1cccs1)c1ccccc1C(F)(F)F,-2%,.,1%,?,2%,23µM*
CCc1ccccc1N(C)C(=O)Cn1cnc2sc(C)c(S(=O)(=O)N3CCN(c4ncccn4)CC3)c2c1=O,-7%,.,0%,?,-1%,?
C=CCn1c(SCc2ccc(C(=O)Nc3ccccc3)cc2)nnc1-c1ccccc1,?,-7%,8%,18µM*,-1%,?
Cn1c(SCC(=O)NC2CC2)nnc1-c1cccs1,-6%,0%,5%,-12%,-7%,-6%
CCN(CC)c1ccc(/C=C(/C#N)c2nc3ccccc3[nH]2)c(OC(C)C)c1,-4%,12%,6%,18µM*,?,12µM*
CCOc1ccc(NC(=O)c2ccc(CN3C(=O)C(C)=C(c4ccc(C)cc4)S3(=O)=O)cc2)cc1,3%,.,6%,-10%,11%,?
NC(N)=Nc1ccc(/C=C2\C=Cc3ccccc32)cc1,.,.,.,11µM*,.,13µM*
CCOc1ccc(/C=C/C(=O)c2ccccc2)cc1OC,-3%,-3%,0%,?,79µM*,?
CCCNC(=O)NNC(=O)c1ccc(F)cc1,-2%,24µM*,-11%,?,?,?
CSc1ncc(Cl)c(C(=O)C(C#N)c2nc3c(C)cc(C)cc3c(=O)[nH]2)n1 (stereo not drawn),-21%,21µM*,8%,?,?,26µM*
O=C(O)C1CC=CCC1C(=O)N1CCN(c2nc(-c3ccccc3)c3ccccc3n2)CC1 (stereo not drawn),-3%,-19%,-5%,18µM*,-11%,?
COc1ccc(OC)c(C2=NOC(C(=O)N3CCN(c4ccccc4)CC3)C2)c1 (stereo not drawn),-5%,-7%,4%,?,5%,?
Cc1ccc(C(=O)N2CCN(c3cccc(C)c3C)CC2)cc1S(=O)(=O)N1CCOCC1,1%,-10%,1%[56.1 µM],16µM*,-20%,23µM*
COc1ccc(/C(C)=N/Nc2nc3ccccc3nc2C)cc1,-1%,-21%,.,?,33%,23µM*
CN(C)c1ccc(/C=C/c2cc(Cl)nc3ccccc23)cc1,.,.,.,?,.,-29%
CCc1sc(C(=O)Nc2nccs2)cc1C,-15%,-5%,.,?,-14%,?
O=C(CN1C(=O)NC(c2ccccc2)(c2ccccc2)C1=O)N1CCN(c2ccccc2F)CC1,-13%,-6%,1%,?,-21%,4.1µM*
SMILES,GCN5L2 inh,PLK1 PBD block,TDP1 inh,TDP1 cell CPT,VDR inh,DT40 TDP1 no CPT
CS(=O)(=O)N1CCCCC1c1cc(C(=O)Nc2ccccc2Cl)no1 (stereo not drawn),.,-9%,.,-22%,.,-27%
CCC1(CC)C(=O)C2=C3C1[C@H](C(=O)OC)C=C(C(=O)OC)C[C@H]3[C@H]1C(=O)N(CC(=O)OC)C(=O)[C@H]1[C@H]2C (stereo partly drawn),.,-8%,8%,-12%,3%,0%
COC(=O)N1CCc2cc(OC)c(OC)cc2C1Cc1ccc(OC)cc1 (stereo not drawn),.,.,2%[21 µM],.,.,.
O=C(CSc1nc2ccccc2c(=O)n1-c1ccccc1)c1c[nH]c2ccccc12,-3%,-7%,0%,6.5µM*,?,6.5µM*
CCc1ccccc1NC(=O)CSc1nc(-c2cccc(Cl)c2)nc2c1Cc1c(CO)cnc(C)c1O2,-3%,.,3%,2%,2%,-4%
CS(=O)(=O)N1CCN(c2ccccc2NC(=O)c2cc3ccccc3o2)CC1,-14%,-4%,.,-29%,-17%,15µM*
FC(F)(F)c1ccccc1Cc1c(-c2cccc(Cl)c2)nc2ccc(Br)cn12,.,4%,.,?,.,?
O=C(C1CCCN1C(=O)c1cccs1)N1CCN(S(=O)(=O)c2ccc(F)cc2)CC1 (stereo not drawn),-4%,0%,1%,-14%,-7%,-5%
CC(C)Oc1cccc(C(=O)Nc2ccc3oc(-c4ccccc4)nc3c2)c1,-4%,.,2%,?,0%,21µM*
Cc1ccc(/C=C/C(=O)Nc2ccc(N(C)C)cc2)o1,-2%,2%,7%,21µM*,-25%,?
Cc1nnc(N2CCC(C(=O)NC(C)C)CC2)c2nn(-c3ccccc3)c(C)c12,-5%,.,3%,-21%,9%,-23%
